Measurements as given in ChEMBL document CHEMBL2218924, “A broad activity screen in support of a chemogenomic map for kinase signalling research and drug discovery” (Biochem J, 2013).

Key:
[1] = target: Ephrin type-A receptor 7 (Homo sapiens) (UniProt Q15375); details: at 1 µM
[2] = target: Ephrin type-A receptor 7 (Homo sapiens) (UniProt Q15375); details: at 10 µM
[3] = target: T1, Ephrin type-B receptor 1 (Homo sapiens) (UniProt P54762); details: at 1 µM
T1 sequence (whole entry): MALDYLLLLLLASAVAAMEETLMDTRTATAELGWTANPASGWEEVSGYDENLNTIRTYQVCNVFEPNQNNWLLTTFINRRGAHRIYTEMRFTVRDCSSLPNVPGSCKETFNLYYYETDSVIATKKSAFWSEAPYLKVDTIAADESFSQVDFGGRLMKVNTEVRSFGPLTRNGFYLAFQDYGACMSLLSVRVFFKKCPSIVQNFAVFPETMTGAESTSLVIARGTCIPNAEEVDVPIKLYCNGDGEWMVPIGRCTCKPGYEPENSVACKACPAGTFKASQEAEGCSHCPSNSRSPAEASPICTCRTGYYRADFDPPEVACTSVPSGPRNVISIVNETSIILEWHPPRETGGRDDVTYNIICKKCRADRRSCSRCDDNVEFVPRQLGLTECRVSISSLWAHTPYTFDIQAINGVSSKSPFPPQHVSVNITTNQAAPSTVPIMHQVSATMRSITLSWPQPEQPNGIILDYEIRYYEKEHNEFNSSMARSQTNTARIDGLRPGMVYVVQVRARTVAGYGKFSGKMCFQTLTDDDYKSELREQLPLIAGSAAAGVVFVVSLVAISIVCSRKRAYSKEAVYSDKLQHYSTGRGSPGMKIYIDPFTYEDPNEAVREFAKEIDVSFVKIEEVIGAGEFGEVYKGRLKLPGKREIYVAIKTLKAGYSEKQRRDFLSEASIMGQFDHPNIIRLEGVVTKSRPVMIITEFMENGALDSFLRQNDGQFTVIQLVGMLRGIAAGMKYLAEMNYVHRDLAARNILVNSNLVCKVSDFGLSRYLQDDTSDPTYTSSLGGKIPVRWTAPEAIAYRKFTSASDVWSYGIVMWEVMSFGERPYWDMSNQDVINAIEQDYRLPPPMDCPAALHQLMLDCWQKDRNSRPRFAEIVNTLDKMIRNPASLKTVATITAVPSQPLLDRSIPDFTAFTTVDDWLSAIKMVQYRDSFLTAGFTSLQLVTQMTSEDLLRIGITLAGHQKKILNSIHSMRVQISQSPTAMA

[4] = target: T1, Ephrin type-B receptor 1 (Homo sapiens); details: at 10 µM
[5] = target: T2, Ephrin type-B receptor 3 (Homo sapiens) (UniProt P54753); details: at 1 µM
T2 sequence (whole entry): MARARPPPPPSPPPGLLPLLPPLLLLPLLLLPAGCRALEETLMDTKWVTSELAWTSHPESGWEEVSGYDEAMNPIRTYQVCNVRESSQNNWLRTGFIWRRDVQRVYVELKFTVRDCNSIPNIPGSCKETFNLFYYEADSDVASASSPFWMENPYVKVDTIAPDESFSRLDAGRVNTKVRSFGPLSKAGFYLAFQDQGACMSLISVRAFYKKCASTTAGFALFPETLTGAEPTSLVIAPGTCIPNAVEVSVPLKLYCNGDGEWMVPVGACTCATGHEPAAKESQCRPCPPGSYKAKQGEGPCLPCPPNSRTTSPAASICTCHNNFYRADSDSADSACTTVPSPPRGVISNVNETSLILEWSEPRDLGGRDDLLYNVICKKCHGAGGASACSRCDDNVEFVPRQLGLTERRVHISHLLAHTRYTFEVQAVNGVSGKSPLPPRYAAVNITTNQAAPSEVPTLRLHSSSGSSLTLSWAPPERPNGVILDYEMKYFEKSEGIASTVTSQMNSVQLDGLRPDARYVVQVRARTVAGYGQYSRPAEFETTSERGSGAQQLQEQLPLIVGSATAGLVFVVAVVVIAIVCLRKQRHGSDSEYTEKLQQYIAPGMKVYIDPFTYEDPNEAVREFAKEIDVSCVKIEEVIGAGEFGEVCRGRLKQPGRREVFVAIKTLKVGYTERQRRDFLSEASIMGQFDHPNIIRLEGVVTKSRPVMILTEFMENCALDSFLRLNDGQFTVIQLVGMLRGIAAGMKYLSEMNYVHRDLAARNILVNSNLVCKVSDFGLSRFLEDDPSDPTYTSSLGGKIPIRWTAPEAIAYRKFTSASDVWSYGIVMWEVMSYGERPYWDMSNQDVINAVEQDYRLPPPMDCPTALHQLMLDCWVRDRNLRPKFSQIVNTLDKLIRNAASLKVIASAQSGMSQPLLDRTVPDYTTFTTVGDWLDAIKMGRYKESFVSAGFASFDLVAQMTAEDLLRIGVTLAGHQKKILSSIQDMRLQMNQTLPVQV

[6] = target: T2, Ephrin type-B receptor 3 (Homo sapiens); details: at 10 µM
[7] = target: T3, Ephrin type-B receptor 4 (Homo sapiens) (UniProt P54760); details: at 1 µM
T3 sequence (whole entry): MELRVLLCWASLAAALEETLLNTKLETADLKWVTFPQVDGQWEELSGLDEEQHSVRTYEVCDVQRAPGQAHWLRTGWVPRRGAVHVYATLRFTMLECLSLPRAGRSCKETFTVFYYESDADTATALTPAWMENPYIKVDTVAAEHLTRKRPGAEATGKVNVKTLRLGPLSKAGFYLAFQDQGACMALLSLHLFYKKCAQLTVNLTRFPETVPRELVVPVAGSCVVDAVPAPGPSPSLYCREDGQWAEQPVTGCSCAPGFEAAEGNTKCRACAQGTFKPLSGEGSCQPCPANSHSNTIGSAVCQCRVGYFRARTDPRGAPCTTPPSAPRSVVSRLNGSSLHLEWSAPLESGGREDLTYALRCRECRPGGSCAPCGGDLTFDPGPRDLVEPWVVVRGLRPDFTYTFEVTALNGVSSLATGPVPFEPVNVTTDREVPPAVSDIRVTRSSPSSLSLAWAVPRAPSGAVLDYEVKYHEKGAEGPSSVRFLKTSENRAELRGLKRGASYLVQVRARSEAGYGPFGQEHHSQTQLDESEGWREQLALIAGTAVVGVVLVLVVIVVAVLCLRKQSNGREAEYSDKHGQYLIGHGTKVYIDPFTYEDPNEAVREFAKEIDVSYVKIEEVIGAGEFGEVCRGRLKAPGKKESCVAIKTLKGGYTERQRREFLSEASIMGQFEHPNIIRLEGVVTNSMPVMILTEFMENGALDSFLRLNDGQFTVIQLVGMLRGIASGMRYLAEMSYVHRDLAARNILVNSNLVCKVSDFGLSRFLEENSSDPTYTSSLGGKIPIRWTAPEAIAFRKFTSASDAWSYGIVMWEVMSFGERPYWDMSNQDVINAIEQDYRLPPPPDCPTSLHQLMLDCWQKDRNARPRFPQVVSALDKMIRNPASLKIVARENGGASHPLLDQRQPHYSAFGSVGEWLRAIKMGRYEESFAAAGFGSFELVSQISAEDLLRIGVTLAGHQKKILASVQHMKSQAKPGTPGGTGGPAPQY

[8] = target: T3, Ephrin type-B receptor 4 (Homo sapiens); details: at 10 µM
[9] = target: Receptor tyrosine-protein kinase erbB-4 (Homo sapiens) (UniProt Q15303); details: at 1 µM
[10] = target: Focal adhesion kinase 1 (Homo sapiens) (UniProt Q05397); details: at 1 µM
Focal adhesion kinase 1 (Homo sapiens), sequence (Q05397 2-1052 limits assumed): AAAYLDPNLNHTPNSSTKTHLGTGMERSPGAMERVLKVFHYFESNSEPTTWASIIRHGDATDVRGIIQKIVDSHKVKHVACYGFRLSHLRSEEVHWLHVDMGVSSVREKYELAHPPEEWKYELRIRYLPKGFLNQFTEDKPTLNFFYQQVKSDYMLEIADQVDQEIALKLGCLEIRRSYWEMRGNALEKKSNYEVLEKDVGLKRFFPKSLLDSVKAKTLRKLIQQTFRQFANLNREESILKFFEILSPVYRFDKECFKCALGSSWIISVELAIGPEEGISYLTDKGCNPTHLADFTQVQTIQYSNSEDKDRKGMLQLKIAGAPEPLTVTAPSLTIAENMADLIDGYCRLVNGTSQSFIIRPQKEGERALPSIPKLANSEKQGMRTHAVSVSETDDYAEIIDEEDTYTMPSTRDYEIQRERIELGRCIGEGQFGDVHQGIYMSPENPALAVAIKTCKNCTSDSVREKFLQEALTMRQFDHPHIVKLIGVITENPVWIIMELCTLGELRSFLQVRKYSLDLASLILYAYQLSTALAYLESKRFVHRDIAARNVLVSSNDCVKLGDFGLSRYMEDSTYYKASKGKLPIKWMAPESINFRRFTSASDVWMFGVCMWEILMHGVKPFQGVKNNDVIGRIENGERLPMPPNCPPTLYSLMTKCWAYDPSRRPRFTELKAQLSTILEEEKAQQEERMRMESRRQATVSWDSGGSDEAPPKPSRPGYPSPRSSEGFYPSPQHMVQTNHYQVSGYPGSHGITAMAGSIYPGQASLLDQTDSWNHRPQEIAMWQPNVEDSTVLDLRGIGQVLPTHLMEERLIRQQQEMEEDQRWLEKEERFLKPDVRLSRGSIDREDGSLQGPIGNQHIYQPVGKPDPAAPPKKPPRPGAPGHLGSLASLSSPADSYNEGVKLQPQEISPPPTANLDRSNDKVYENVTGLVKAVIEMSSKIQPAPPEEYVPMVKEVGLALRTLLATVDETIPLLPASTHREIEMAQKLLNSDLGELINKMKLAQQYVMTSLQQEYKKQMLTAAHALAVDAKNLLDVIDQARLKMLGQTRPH

Ephrin type-A receptor 7 (Homo sapiens), sequence (Q15375 28-998 limits assumed): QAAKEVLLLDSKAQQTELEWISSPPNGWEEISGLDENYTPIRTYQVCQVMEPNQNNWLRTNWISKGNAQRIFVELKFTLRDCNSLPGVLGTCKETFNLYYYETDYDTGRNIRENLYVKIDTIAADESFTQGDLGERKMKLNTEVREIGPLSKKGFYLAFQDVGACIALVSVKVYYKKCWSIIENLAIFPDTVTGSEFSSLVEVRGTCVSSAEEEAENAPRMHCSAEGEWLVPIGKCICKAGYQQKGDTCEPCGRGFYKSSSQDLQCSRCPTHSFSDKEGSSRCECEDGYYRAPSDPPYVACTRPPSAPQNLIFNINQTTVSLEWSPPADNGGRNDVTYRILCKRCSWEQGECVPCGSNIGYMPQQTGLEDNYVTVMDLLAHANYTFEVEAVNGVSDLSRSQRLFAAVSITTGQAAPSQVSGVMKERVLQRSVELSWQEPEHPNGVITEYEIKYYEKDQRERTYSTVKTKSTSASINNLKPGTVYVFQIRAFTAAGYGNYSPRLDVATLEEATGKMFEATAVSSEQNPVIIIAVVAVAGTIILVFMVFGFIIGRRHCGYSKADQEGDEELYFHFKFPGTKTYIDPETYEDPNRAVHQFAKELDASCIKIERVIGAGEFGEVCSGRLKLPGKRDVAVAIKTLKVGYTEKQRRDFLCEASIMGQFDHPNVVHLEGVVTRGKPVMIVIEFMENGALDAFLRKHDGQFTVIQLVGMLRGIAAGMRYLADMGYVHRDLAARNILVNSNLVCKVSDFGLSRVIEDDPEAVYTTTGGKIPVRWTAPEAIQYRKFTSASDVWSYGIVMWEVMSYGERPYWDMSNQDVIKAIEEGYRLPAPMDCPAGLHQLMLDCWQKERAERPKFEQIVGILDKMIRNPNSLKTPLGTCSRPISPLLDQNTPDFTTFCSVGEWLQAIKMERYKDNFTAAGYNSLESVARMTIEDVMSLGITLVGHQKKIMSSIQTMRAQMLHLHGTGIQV
Receptor tyrosine-protein kinase erbB-4 (Homo sapiens), sequence (Q15303 whole entry): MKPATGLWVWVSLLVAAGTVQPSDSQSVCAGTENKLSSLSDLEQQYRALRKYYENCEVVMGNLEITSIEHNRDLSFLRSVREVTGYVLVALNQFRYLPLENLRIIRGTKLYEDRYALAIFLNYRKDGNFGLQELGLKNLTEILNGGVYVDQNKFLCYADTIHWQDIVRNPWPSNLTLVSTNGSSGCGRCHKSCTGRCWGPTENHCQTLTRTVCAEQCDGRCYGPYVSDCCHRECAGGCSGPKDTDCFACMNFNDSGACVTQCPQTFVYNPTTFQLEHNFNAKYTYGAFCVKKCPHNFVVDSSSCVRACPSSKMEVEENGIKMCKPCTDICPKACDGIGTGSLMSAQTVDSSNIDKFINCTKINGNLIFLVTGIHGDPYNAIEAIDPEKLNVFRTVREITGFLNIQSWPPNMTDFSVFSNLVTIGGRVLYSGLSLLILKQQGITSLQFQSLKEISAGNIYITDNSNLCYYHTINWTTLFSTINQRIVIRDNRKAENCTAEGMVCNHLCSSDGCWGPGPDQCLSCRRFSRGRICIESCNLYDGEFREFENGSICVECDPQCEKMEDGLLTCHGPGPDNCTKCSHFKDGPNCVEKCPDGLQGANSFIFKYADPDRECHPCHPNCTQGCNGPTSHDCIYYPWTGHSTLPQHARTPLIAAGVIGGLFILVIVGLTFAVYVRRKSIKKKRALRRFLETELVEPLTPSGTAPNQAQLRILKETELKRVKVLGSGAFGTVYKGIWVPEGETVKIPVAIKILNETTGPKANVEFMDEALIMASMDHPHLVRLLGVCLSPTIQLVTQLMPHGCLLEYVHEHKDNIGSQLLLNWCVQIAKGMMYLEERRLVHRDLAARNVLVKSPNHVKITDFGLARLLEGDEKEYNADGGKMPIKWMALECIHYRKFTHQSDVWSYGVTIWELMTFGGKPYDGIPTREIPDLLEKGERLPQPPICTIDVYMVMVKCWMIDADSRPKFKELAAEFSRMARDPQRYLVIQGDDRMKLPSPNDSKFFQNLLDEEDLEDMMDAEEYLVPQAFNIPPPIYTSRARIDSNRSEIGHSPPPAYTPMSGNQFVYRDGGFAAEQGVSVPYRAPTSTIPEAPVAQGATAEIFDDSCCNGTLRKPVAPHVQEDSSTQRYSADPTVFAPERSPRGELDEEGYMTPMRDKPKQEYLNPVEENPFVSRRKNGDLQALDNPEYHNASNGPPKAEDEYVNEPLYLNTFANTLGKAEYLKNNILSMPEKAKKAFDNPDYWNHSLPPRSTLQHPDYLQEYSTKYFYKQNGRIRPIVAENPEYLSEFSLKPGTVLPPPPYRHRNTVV

Q: How did the residual activity [1] turn out when c1ccc(-c2n[nH]c3c2oc2ccccc23)cc1 was run?
A: The residual activity was 96%.

Q: And the residual activity [2]?
A: Its residual activity is 78%.

Q: And the residual activity [3]?
A: Its residual activity is 99%.

Q: And the residual activity [4]?
A: Its residual activity is 90%.

Q: What about the residual activity [5] of the same molecule?
A: Its residual activity is 93% (inactive).

Q: What about the residual activity [6] of the same molecule?
A: The residual activity was 100%.

Q: And the residual activity [7]?
A: The residual activity was 100%.

Q: What about the residual activity [8] of the same molecule?
A: Its residual activity is 116%.

Q: What about the residual activity [9] of the same molecule?
A: The residual activity was 90%.

Q: What about the residual activity [10] of the same molecule?
A: The residual activity was 122%.
